tim10-1 inh: growth inhibitors of tim10-1 mutant yeast, primary screen, luminescence, uHTS; S. cerevisiae tim10-1 ts strain growth, BacTiter-Glo, 24 h; 330,000 tested, 2.2% active; inhibition, % at 20 µM;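 active = inhibition of at least 40%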;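 note: mutant grown at 25 °C; 0% = DMSO wells with yeast and 100% = wells holding no yeast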
SKKanGAS inh: S. pyogenes SKKanGAS growth inhibitors in kanamycin, primary screen, streptokinase expression inhibitor project, SKKanGAS strain, BacTiter-Glo luminescence; inhibition, % at 7.5 µM; 300,000 tested, 1.3% active; 6 h;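 active = mean replicate score, as percent of positive control median, at least 50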;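 note: strain carries kanamycin resistance gene driven by streptokinase promoter and grows in 40 µg/ml kanamycin; loss of luminescence reflects streptokinase promoter inhibition or plain growth inhibition; 0% = median of DMSO wells and 100% = positive control at its reference dose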
NALP1 yeast inh: NALP1 inflammasome inhibitors in reconstituted yeast, colorimetric, S. cerevisiae, triplicate retest; S. cerevisiae NALP1/ASC/caspase-1 growth, X-gal OD620, 72 h; 280,000 tested, 0.61% active; AID 2071, 2009; inhibition, % at 10 µM; in the data active = inhibition mostly above about 24%, no sharp cut-off; inactive = mostly below about 32%
TIM10 inh: growth inhibitors of isogenic TIM10 control yeast, primary screen, counter-screen for tim10-1 yeast inhibitor project, luminescence, uHTS; S. cerevisiae TIM10 strain growth, BacTiter-Glo luminescence, 24 h; inhibition, % at 10 µM; 330,000 tested, 1.4% active;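 active = inhibition of 40% or more at the single tested concentration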;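 note: wild-type TIM10 isogenic control strain grown at permissive 25 °C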
NLRP3 yeast inh: NALP3 inflammasome inhibitors in reconstituted yeast, primary screen, luminescence, uHTS | inhibition, % at 10 µM | 330,000 tested, 0.39% active | Yeast reconstituted NLRP3/ASC/caspase-1, beta-gal luminescence, 24 h;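 active = inhibition of 50% or more; inactive = inhibition below 50%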;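 note: plate controls were induced DMSO wells for no effect and uninduced yeast grown without galactose for full effect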
tim23-1 inh: growth inhibitors of tim23-1 mutant yeast, primary screen, luminescence, uHTS; S. cerevisiae tim23-1 growth, BacTiter-Glo luminescence, 24 h; 330,000 tested, 1.3% active; inhibition, % at 20 µM; AID 463212, 2010;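 active = growth inhibition of the mutant yeast at or above 50%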;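 note: temperature-sensitive mutant grown at 25 °C; plate controls were DMSO-treated mutant yeast for no effect and medium wells lacking yeast for full effect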
tim10-1 confirm: growth inhibitors of tim10-1 mutant yeast, confirmation, single concentration, luminescence, S. cerevisiae. shares compounds with tim10-1 inh. S. cerevisiae tim10-1 ts strain growth, BacTiter-Glo, 24 h. inhibition, % at 20 µM. 7,400 tested, 56% active;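 active = inhibition of yeast growth at or above a set limit in either of two repeat tests at 20 µM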;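 note: tim10-1 mutant grown at permissive 25 °C to find synthetic lethal compounds; 0% = DMSO yeast wells and 100% = medium wells without yeast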
tim10 confirm: growth inhibitors of wild-type TIM10 yeast, confirmation, counter-screen for tim10-1 synthetic lethality project, single concentration, luminescence, S. cerevisiae; shares compounds with TIM10 inh; S. cerevisiae tim10 strain growth, BacTiter-Glo luminescence, 24 h; inhibition, % at 10 µM; 4,600 tested, 63% active;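 active = inhibition of yeast growth at or above a set limit in either of two replicates at 10 µM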;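 note: this counterscreen used the strain with wild-type TIM10; 0% = yeast with DMSO and 100% = medium wells lacking yeast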
tim23-1 confirm: tim23-1 mutant yeast growth inhibitors, confirmation, luminescence, single concentration; inhibition, % at 20 µM; shares compounds with tim23-1 inh; 4,400 tested, 83% active; S. cerevisiae tim23-1 growth, BacTiter-Glo luminescence, 24 h;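 active = inhibition above about 39% in either of two replicate wells at 20 µM, limit read from the data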;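 note: temperature-sensitive tim23-1 mutant grown at 25 °C; 0% = DMSO wells with yeast and 100% = medium wells without yeast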
Active calls of the source: *. Compounds with a hit are over-represented: about 4.9% of the library has one in this group of screens.

Screening O=C(Nc1ccc2c(c1)OCCO2)NC12CC3CC(CC(C3)C1)C2 returned tim10-1 inh 51*, SKKanGAS inh -9, NALP1 yeast inh 14, TIM10 inh 47*, NLRP3 yeast inh 1, tim23-1 inh 59*, tim10-1 confirm 43*, tim10 confirm 31 and tim23-1 confirm 43*.
Screening O=C(NCC1CC1)c1ccc2c3n(nc2c1)-c1ccc(Cl)cc1CO3 returned tim10-1 inh 48*, SKKanGAS inh -8, TIM10 inh 54*, NLRP3 yeast inh 14, tim23-1 inh 67*, tim10-1 confirm 35*, tim10 confirm 57* and tim23-1 confirm 53*.
Screening CCOC(=O)C1(CC2CCCCO2)CCN(C(=O)Nc2ccccc2)CC1 (stereo not given) returned tim10-1 inh 12, SKKanGAS inh 3, NALP1 yeast inh 0, TIM10 inh -2, NLRP3 yeast inh 11 and tim23-1 inh 21.
For COc1ccc(CNCC(O)(c2ccc(Cl)cc2)c2ccc(Cl)cc2)cc1OC the results were tim10-1 inh 16, NALP1 yeast inh 12, TIM10 inh 8, NLRP3 yeast inh 18 and tim23-1 inh 24.
For CCCCCCCC(=O)NNC(=O)c1c(O)c2ccccc2[nH]c1=O the results were tim10-1 inh -43, SKKanGAS inh 31, TIM10 inh -37, NLRP3 yeast inh 38 and tim23-1 inh 14.
`CC(C)CCNC(=O)COC(=O)/C=C/c1ccc2ccccc2n1` gave tim10-1 inh 49*, SKKanGAS inh -9, NALP1 yeast inh -7, TIM10 inh 45*, NLRP3 yeast inh 9, tim23-1 inh 48, tim10-1 confirm 42* and tim10 confirm 41*.
`Cc1cc(NC(=O)OC2CCCCC2)ccc1[N+](=O)[O-]` gave tim10-1 inh 49*, SKKanGAS inh 7, NALP1 yeast inh -4, TIM10 inh 34, NLRP3 yeast inh 28, tim23-1 inh 53*, tim10-1 confirm 25 and tim23-1 confirm 55*.
O=C(c1ccc(C(F)(F)F)cc1)C1CCCN(C(=O)CCc2ccncc2)C1 (stereo not given) was read as tim10-1 inh 12, SKKanGAS inh -13, NALP1 yeast inh 26, TIM10 inh 13, NLRP3 yeast inh 19 and tim23-1 inh 10.
O=C1c2ccccc2C(=O)c2c([N+](=O)[O-])ccc(O)c21 was read as tim10-1 inh 59*, TIM10 inh 35, NLRP3 yeast inh 10, tim23-1 inh 59*, tim10-1 confirm 38* and tim23-1 confirm 69*.
Screening CCc1c(C)c(C#N)c2nc3ccccc3n2c1NCCN(C)C returned tim10-1 inh 63*, SKKanGAS inh 1, NALP1 yeast inh 32*, TIM10 inh 58*, NLRP3 yeast inh 36, tim23-1 inh 59*, tim10-1 confirm 56*, tim10 confirm 34* and tim23-1 confirm 65*.
For COc1ccc(C(=O)NCC(=O)OCC(=O)Nc2ccc(C)c(S(=O)(=O)N(C)C)c2)cc1OC the results were tim10-1 inh 6, SKKanGAS inh -3, TIM10 inh -7, NLRP3 yeast inh 0 and tim23-1 inh -5.
COc1ccc(OC)c(C2C(C#N)=C(N)Oc3c2c(C)nn3-c2cccc(Cl)c2)c1 (stereo not given) was read as tim10-1 inh 46*, SKKanGAS inh 15, NALP1 yeast inh 18, TIM10 inh 44*, NLRP3 yeast inh 1, tim23-1 inh 51*, tim10-1 confirm 29, tim10 confirm 15 and tim23-1 confirm 50*.
`C=C(C(=O)c1ccccc1)C(C)CC(=O)c1ccccc1` (stereo not given) gave tim10-1 inh 44*, SKKanGAS inh 12, NALP1 yeast inh 38, TIM10 inh 49*, NLRP3 yeast inh 17, tim23-1 inh 55*, tim10-1 confirm 60*, tim10 confirm 56* and tim23-1 confirm 48*.
Screening NC(=O)c1c(NC(=O)COC(=O)c2ccc(O)c(Cl)c2)sc2c1CCCC2 returned tim10-1 inh 2, TIM10 inh 4, NLRP3 yeast inh 2 and tim23-1 inh 6.
For COc1ccc(-c2oc3cccnc3c2C#CC2(O)CCCCC2)cc1 the results were tim10-1 inh 48*, SKKanGAS inh 57*, NALP1 yeast inh -11, TIM10 inh 41*, NLRP3 yeast inh -13, tim23-1 inh 58*, tim10-1 confirm 11, tim10 confirm 26 and tim23-1 confirm 48*.
Screening CCCOc1ccc(-c2cc(C(=O)NCC3CCCO3)c3ccccc3n2)cc1 (stereo not given) returned tim10-1 inh 19, SKKanGAS inh 2, NALP1 yeast inh 14, TIM10 inh 10, NLRP3 yeast inh 15 and tim23-1 inh 15.
Cc1ccc(NC(=O)CCSc2nnc(C)s2)cc1 was read as tim10-1 inh 9, SKKanGAS inh -2, NALP1 yeast inh -83, TIM10 inh -4, NLRP3 yeast inh 14 and tim23-1 inh -14.
`Cc1c(C#N)c(N=CN(C)C)c(C(=O)c2ccc(Br)cc2)n1-c1ccccc1` gave tim10-1 inh 41*, SKKanGAS inh -11, NALP1 yeast inh -23, TIM10 inh 42*, NLRP3 yeast inh 7, tim23-1 inh 56*, tim10-1 confirm 25, tim10 confirm 22 and tim23-1 confirm 35.
Screening Cc1ccc(S(=O)(=O)Nc2c(C(=O)O)[nH]c3ccccc23)c(C)c1 returned tim10-1 inh 3, SKKanGAS inh -4, NALP1 yeast inh 12, TIM10 inh 4, NLRP3 yeast inh -4 and tim23-1 inh -4.
NC(=S)N/N=C\c1ccc(-c2cccc(Cl)c2Cl)o1 was read as tim10-1 inh 14, SKKanGAS inh 25, NALP1 yeast inh 21, TIM10 inh 29, NLRP3 yeast inh 24 and tim23-1 inh 43.
CCOC(=O)C1Nc2ccccc2C2c3ccccc3CC12 (stereo not given) was read as tim10-1 inh 50*, SKKanGAS inh -6, TIM10 inh 35, NLRP3 yeast inh 40, tim23-1 inh 59*, tim10-1 confirm 51* and tim23-1 confirm 60*.
`N#Cc1cccc(NC(=O)CSc2cccc[n+]2[O-])c1` gave tim10-1 inh -20, TIM10 inh -3, NLRP3 yeast inh 11 and tim23-1 inh -7.

Screens as filed in PubChem BioAssay.
